Data reported in ChEMBL document CHEMBL1157539, “Thousands of chemical starting points for antimalarial lead identification” (Nature, 2010).

What follows are compounds tested on Plasmodium falciparum (assay: GSK_TCMDC: Inhibition of Plasmodium falciparum 3D7 in whole red blood cells, using parasite LDH activity as an index of growth. Test compounds present at 2uM).
Type: functional

In order of falling Inhibition:
1. COc1ccc(CNCC2CCC(CNCCc3ccccc3)CC2)cc1Cl (stereo not given)  100%
2. CSc1sc(NC(=O)Nc2cccc(C(F)(F)F)c2)cc1C#N  99%
3. O=C(Nc1cccc(-c2nn3ccccc3c2-c2ccnc(Nc3cccc(C(F)(F)F)c3)n2)c1)c1c(F)cccc1F  97%
4. O=C(C=Cc1cn(-c2ccccc2)nc1-c1ccccc1)N1CCN(c2ccncc2)CC1  90%
5. CC(C)c1ccc(NC(=O)c2cccc(CN3CCCN(CC4CCCCC4)CC3)c2)cc1.O=C(O)C(F)(F)F  85%

Each compound was assayed on Plasmodium falciparum (assay: GSK_TCMDC: Inhibition of Plasmodium falciparum Dd2 in whole red blood cells, using parasite LDH activity as an index of growth. Test compounds present at 2uM).
Type: functional

In order of rising Inhibition:
1. CCCc1ccc(NC(=O)c2cccc(CN3CCCN(Cc4cccc(C#N)c4)CC3)c2)cc1.O=C(O)C(F)(F)F  0%
2. COC(=O)CCCCCOc1cc(Cc2cnc(N)nc2N)cc(OC)c1OC  0%
3. COc1cccc(NC(=O)NCCNc2ccnc(Nc3ccc(F)cc3)n2)c1  1%
4. CCCc1cc(Cc2cnc(N)nc2N)ccc1OCCCCCC(=O)OCC  1%
5. O=C(Nc1ccccc1)c1ccc(-c2cc3ccncc3cc2OC2CCNCC2)s1  8%
6. COc1ccc(CN2CCCN(Cc3cccc(C(=O)Nc4ccc(C)c(F)c4)c3)CC2)cc1.O=C(O)C(F)(F)F  10%
7. O=C(Nc1cccc(CN2CCCN(Cc3ccc4c(c3)OCO4)CC2)c1)c1ccc2ccccc2c1.O=C(O)C(F)(F)F  14%
8. O=C(Nc1cccc(F)c1)c1ccc(C(=O)NC2CCN(CC3CCCCC3)CC2)cc1.O=C(O)C(F)(F)F  16%
9. N#CCCN1CCN(Cc2cccc(-c3ccc(-c4nc5ccccc5[nH]4)cc3)c2)CC1.O=C(O)C(F)(F)F  20%
10. O=C(C=Cc1cn(-c2ccccc2)nc1-c1ccccc1)N1CCN(c2ccncc2)CC1  20%
11. Cl.NC1=NC(c2ccccc2)N(OCc2ccccc2)C(N)=N1 (stereo not given)  21%
12. CC(C)CNCc1cccc(-c2cccc(CNc3ccc4ncccc4c3)c2)c1.O=C(O)C(F)(F)F  28%
13. COc1ccc(CNCC2CCC(CNCCc3ccccc3)CC2)cc1Cl (stereo not given)  29%
14. Cl.NC(=O)c1cccc(Nc2nccc(Nc3ccc(Oc4ccc5ccccc5c4)cc3)n2)c1  31%
15. CC1(C)N=C(N)N=C(N)N1c1cc(Cl)c(Cl)c(Cl)c1.CCS(=O)(=O)O  31%
16. Cc1cc(N[C@@H](Cc2ccccc2)C(=O)NCCCOC(C)C)nc(NCCc2ccc(F)cc2)n1.O=C(O)C(F)(F)F  36%
17. CSc1sc(NC(=O)Nc2cccc(C(F)(F)F)c2)cc1C#N  46%
18. CC(C)c1ccc(NC(=O)c2cccc(CN3CCCN(CC4CCCCC4)CC3)c2)cc1.O=C(O)C(F)(F)F  59%
19. CCNc1cc(C(=O)N[C@@H](Cc2ccccc2)[C@H](O)CNC(C)(C)CC(C)(C)C)c(F)c(N2CCCCS2(=O)=O)c1  63%
20. NC1=NC(c2ccccc2)(c2ccccn2)C(=O)N1CCCc1ccccc1.O=C(O)C(F)(F)F (stereo not given)  64%
21. CCCCCC(=O)NCC(NCCCNc1cc(=O)c2ccccc2[nH]1)c1cc(Br)cc(Br)c1 (stereo not given)  66%
22. CCN(CC)S(=O)(=O)c1cc(-c2ccc(=O)n(CC(=O)c3ccc(C)cc3)n2)ccc1C  66%
23. N=C(N)c1ccc(Nc2nccc(Nc3nc(-c4ccccc4)cs3)n2)cc1.O=C(O)C(F)(F)F  75%
24. CC(C)Cc1nc(N2CCOCC2)c2nnn(Cc3ccccc3)c2n1  76%
25. N#Cc1ccc(CN2CCC(Oc3ccc(NC(=O)c4ccsc4)cc3Cl)C2)cc1.O=C(O)C(F)(F)F (stereo not given)  79%
26. CN1CCCC1CCNc1ncc2c(-c3ccc(NC(=O)Nc4cc(C(F)(F)F)ccc4F)c(F)c3)nn(C)c2n1.O=C(O)C(F)(F)F (stereo not given)  90%
27. O=C(O)C(F)(F)F.O=S(=O)(NCCN1CCCC1)c1ccc(-c2ccc(CNC3Cc4ccccc4C3)cc2)cc1  91%
28. CCNc1cc(C(=O)N[C@@H](Cc2ccccc2)[C@H](O)CNCCc2ccccc2)cc(N2CCCCS2(=O)=O)c1.Cl  91%
29. O=C(Nc1cccc(-c2nn3ccccc3c2-c2ccnc(Nc3cccc(C(F)(F)F)c3)n2)c1)c1c(F)cccc1F  91%
30. CCS(=O)(=O)Nc1ccc2[nH]cc(C3CCN(CCC4CCN(C(=O)/C=C/c5ccc(Cl)c(Cl)c5)CC4)CC3)c2c1  94%
31. Br.CCOc1ccc(OCCCON2C(=N)N=C(N)NC2(C)C)cc1  94%
32. CNC(=O)c1cnc(Nc2ccc3[nH]c(=O)[nH]c3c2)nc1Nc1cccc(OC(C)C)c1.O=C(O)C(F)(F)F  94%
33. Br.CCCc1cc(C)ccc1OCCCON1C(N)=NC(N)=NC1(C)C  97%
34. CCN1CCN(Cc2ccc3nc(-c4cc(C)n(Cc5cc(Cl)ccc5OCc5ccccc5)n4)[nH]c3c2)CC1.Cl  97%
35. CN1CCN(c2ccc(Nc3nccc(-c4c(-c5cccc(NC(=O)c6c(F)cccc6F)c5)nn5ccccc45)n3)cc2)CC1  98%
36. CCc1cn2c3c(cc(C(=O)N[C@@H](Cc4ccccc4)[C@H](O)CNC4CCOCC4)cc13)N(CC(F)(F)F)S(=O)(=O)CC2.O=CO  98%
37. COc1ccc2[nH]ccc(=NN=CC=Cc3ccccc3)c2c1  99%
38. O=C(/C=C/c1ccc(Cl)c(Cl)c1)N1CCC(CN2CCC(c3c[nH]c4cnccc34)CC2)CC1  100%
39. CCCCCCCN1CC[C@@H](CCCc2ccnc3ccc(OCCC4CCNCC4)cc23)[C@@H](CC)C1.Cl  100%
40. O=C(Nc1cccc(C(F)(F)F)c1)Nc1ccc(F)c([N+](=O)[O-])c1  100%
